High-throughput results (PubChem)
LmPK inh – qHTS Assay for Inhibitors of Leishmania Mexicana Pyruvate Kinase (LmPK) | Q27686 | purified LmPK, Kinase-Glo ATP luminescence, 1 h | Potency, µM (titrated, usually from 57.5 µM), most hits filed as inhibitors | hit rate 0.37% among 290,000 | AID 1721, 2009
Target sequence (Q27686 whole entry, looked up): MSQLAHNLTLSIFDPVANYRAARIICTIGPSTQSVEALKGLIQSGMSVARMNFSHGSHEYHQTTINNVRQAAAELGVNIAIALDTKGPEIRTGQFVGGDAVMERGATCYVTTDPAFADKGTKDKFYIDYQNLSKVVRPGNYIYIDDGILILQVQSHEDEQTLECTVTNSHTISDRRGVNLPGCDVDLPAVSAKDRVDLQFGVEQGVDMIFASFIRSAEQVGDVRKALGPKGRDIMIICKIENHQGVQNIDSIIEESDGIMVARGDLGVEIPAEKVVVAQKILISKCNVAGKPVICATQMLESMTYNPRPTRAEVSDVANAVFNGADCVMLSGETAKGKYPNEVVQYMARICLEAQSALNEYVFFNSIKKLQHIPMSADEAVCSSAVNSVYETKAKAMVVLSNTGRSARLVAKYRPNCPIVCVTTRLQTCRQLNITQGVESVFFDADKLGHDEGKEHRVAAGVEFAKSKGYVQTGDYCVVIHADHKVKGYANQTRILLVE
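Pyruvate kinase activity monitored as ATP production (luciferase luminescence). Conditions: 0.1 nM enzyme, 0.5 mM PEP, 0.1 mM ADP, 1 h, RT; normalized against uninhibited and no-enzyme wells.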
RE007 growth inh – qHTS Assay for Inhibitors of the HIV-1 protein Vpr. S. pombe RE007 Vpr strain, BacTiter-Glo ATP luminescence, 24 h. Potency, µM (titrated, usually from 92.2 µM), usual class: inhibitors. hit rate 0.21% among 360,000; active means well fitted falling curve with a large enough effect; inconclusive means small, poorly fitted or top-dose-only effect; inactive means no such curve, though single readings can be large or run the other way; further: nearly all actives have a fitted effect of over 50% in size
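Fission yeast RE007 carrying one integrated HIV-1 vpr copy, seeded at OD 0.01 in PMG+AL medium with 23 nL pinned compound. Grown 24 h at 30 degrees; viability read by BacTiter-Glo luminescence after 5 min.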
Tb PYK inh – qHTS of Trypanosoma Brucei Inhibitors. hit rate 0.12% among 410,000. pyruvate kinase (Trypanosoma brucei), Q57TT1. Potency, µM (top dose mostly 76.8 µM), usual class: inhibitors. AID 624173, 2012. TbPYK enzyme, Kinase-Glo Plus ATP luminescence, 45 min; further: nearly all actives have a fitted effect of over 50% in size
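Activity of T. brucei pyruvate kinase was followed by Kinase-Glo Plus luminescence after the enzyme reacted 45 min at room temperature with 130 uM ADP (final) and substrate. Test compounds were added before ADP at multiple concentrations.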
CHX counter – Cycloheximide Counterscreen for Small Molecule Inhibitors of Shiga Toxin | cell reporter, cycloheximide protein synthesis inhibition counterscreen | max response, % | hit rate 12% among 300,000 | AID 2314, 2010; in the data active means max response mostly above about 13%, no sharp cut-off; inactive means mostly below about 14%; further: read at 38.3 µM for the half of the compounds with a filed dose
FBPA Giardia inh – qHTS Assay for Inhibitors of Fructose-1,6-bisphosphate Aldolase from Giardia Lamblia | purified Giardia FBPA | A8B2U2 | AID 2451, 2010 | Potency, µM (top dose mostly 59.6 µM), hits mostly inhibitors | hit rate 0.71% among 290,000; further: nearly all actives have a fitted effect of over 55% in size
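40 nM FBPA preincubated 10 min at RT with compound (up to 57.5 uM final), then substrate plus GAPDH/TPI/NAD/arsenate coupling and diaphorase/resazurin added. Fluorescence read after 20 min at RT, 525/598 nm.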
Shiga inhibitor – A qHTS for Small Molecule Inhibitors of Shiga Toxin. AID 2315, 2010. Vero cells, Shiga toxin protein synthesis inhibition reporter. inhibition, % at 38.7 µM. hit rate 9.2% among 290,000; in the data active means inhibition mostly above about 28%, no sharp cut-off; inactive means mostly below about 43%
Numbers stand for hits. The sample as a whole holds a higher share of hits than the screen did. Unless noted, the call rests on the fitted dose curve; in most records, active means well fitted curve in the direction sought with a large enough effect; inconclusive means small, poorly fitted or top-dose-only effect, or another doubt; inactive means no such curve, though single readings can be large; an effect the other way counts as inactive or inconclusive.

How did CC(C)(C)c1cc(-n2ccnc2)n2ncc(-c3ccc(Cl)cc3)c2n1 do in these assays?
LmPK inh: inactive; RE007 growth inh: inactive; Tb PYK inh: inactive; CHX counter: 40; FBPA Giardia inh: inactive; Shiga inhibitor: 59

Results for COc1ccccc1/C=C/C(=O)Nc1ccc2c(c1)CCC2 ?
LmPK inh: inactive; RE007 growth inh: inactive; Tb PYK inh: inactive; CHX counter: 35; FBPA Giardia inh: inactive; Shiga inhibitor: 34

What do the screens show for `COC(=O)Cn1ncc2c3ccccc3n(Cc3ccccc3)c2c1=O`?
LmPK inh: inactive; RE007 growth inh: inactive; Tb PYK inh: inactive; CHX counter: inactive; FBPA Giardia inh: inactive; Shiga inhibitor: inactive

Results for O=[N+]([O-])c1ccc(NNC(=S)Nc2ccc(F)cc2)cc1 ?
LmPK inh: inactive; RE007 growth inh: inactive; Tb PYK inh: inactive; CHX counter: 27; FBPA Giardia inh: inconclusive; Shiga inhibitor: 86

What do the screens show for `Cc1ccn2cc(-c3ccc(NS(=O)(=O)c4ccccc4)cc3)nc2c1`?
LmPK inh: inactive; RE007 growth inh: inactive; Tb PYK inh: inactive; CHX counter: inactive; FBPA Giardia inh: inactive; Shiga inhibitor: 13

How did CNc1ccccc(C(=O)/C=C/c2ccccc2OC)c1=O do in these assays?
LmPK inh: inactive; RE007 growth inh: inactive; Tb PYK inh: inactive; CHX counter: 30.6; FBPA Giardia inh: 11.2µM; Shiga inhibitor: 55.0

How did CC(NC(=O)NC(=O)c1ccc(Cl)cc1Cl)C1CC1 (configuration not stated) do in these assays?
LmPK inh: inactive; RE007 growth inh: inactive; Tb PYK inh: inactive; CHX counter: 39; FBPA Giardia inh: inactive; Shiga inhibitor: 167

Results for COc1ccc(N=Cc2ccccc2O)cc1 ?
RE007 growth inh: inactive; Tb PYK inh: inactive

How did COCC1CCN(C(=O)c2ccc3nc(Cc4cccc(Cl)c4)oc3c2)CC1 do in these assays?
RE007 growth inh: inactive; Tb PYK inh: inactive

How did COCCNc1nc(-c2ccoc2)nc2ccccc12 do in these assays?
FBPA Giardia inh: inactive

How did O=C(COc1ccccc1)NC1CCCCCCC1 do in these assays?
LmPK inh: inactive; RE007 growth inh: inactive; Tb PYK inh: inactive; CHX counter: 28; Shiga inhibitor: 44

Results for O=C(O)[C@H](O)[C@@H](O)C(=O)O ?
RE007 growth inh: inactive; Tb PYK inh: inactive

Results for Cc1cnc(CNc2ncnc3ccc(-c4cccc(C#N)c4)cc23)cn1 ?
FBPA Giardia inh: inactive

What do the screens show for `O=C(NCCn1cc(SCc2ccc(F)cc2)c2ccccc21)c1c(F)cccc1F`?
LmPK inh: inactive; RE007 growth inh: inactive; Tb PYK inh: inactive; CHX counter: 14; FBPA Giardia inh: inconclusive; Shiga inhibitor: inactive

Results for C=CCNC(=O)c1ccc(N(CC=C)S(C)(=O)=O)cc1 ?
LmPK inh: inactive; RE007 growth inh: inactive; Tb PYK inh: inactive; CHX counter: inactive; FBPA Giardia inh: inactive; Shiga inhibitor: inactive

Results for CCC(Oc1ccccc1OC)C(=O)Nc1ccc2c(c1)OCCO2 (configuration not stated) ?
LmPK inh: inactive; RE007 growth inh: inactive; Tb PYK inh: inactive; CHX counter: 16; Shiga inhibitor: inactive

What do the screens show for `CN1C/C(=C/c2ccc(B(O)O)cc2)C(=O)/C(=C/c2ccc(B(O)O)cc2)C1`?
CHX counter: inactive; FBPA Giardia inh: inactive; Shiga inhibitor: inactive

Results for Fc1ccc(CSc2ccc(-c3cccs3)nn2)cc1 ?
LmPK inh: inactive; RE007 growth inh: inactive; Tb PYK inh: inactive; CHX counter: 30; FBPA Giardia inh: inactive; Shiga inhibitor: inactive

How did COc1ccccc1OCc1nc2ccccc2n1C do in these assays?
LmPK inh: inactive; RE007 growth inh: inactive; Tb PYK inh: inactive; CHX counter: 51; FBPA Giardia inh: inactive; Shiga inhibitor: 134

What do the screens show for `CCCOc1ccc(-c2nnc(N)s2)cc1`?
LmPK inh: inactive; RE007 growth inh: inactive; Tb PYK inh: inactive; CHX counter: 40; FBPA Giardia inh: inactive; Shiga inhibitor: 105

How did O=c1nc(Nc2ccccc2)oc2ccccc12 do in these assays?
LmPK inh: inconclusive; RE007 growth inh: inactive; Tb PYK inh: inactive; CHX counter: 38.3; FBPA Giardia inh: inactive; Shiga inhibitor: 53.4

What do the screens show for `CCn1c(C)nc2c(C)[n+](CC(=O)c3ccc(Br)cc3)ccc21`?
LmPK inh: inactive; RE007 growth inh: inconclusive; Tb PYK inh: inactive; CHX counter: 24.6; FBPA Giardia inh: inactive; Shiga inhibitor: 61.2

What do the screens show for `CCOC(=O)N1CCN(/[N+]([O-])=N/Oc2ccc([N+](=O)[O-])cc2[N+](=O)[O-])CC1`?
CHX counter: inactive; FBPA Giardia inh: inactive; Shiga inhibitor: inactive

How did COc1ccc(C(=O)Nc2cccc(NC(=O)c3cccs3)c2)cc1OC do in these assays?
LmPK inh: inactive; RE007 growth inh: inactive; Tb PYK inh: inactive; CHX counter: 20; FBPA Giardia inh: inactive; Shiga inhibitor: 23

How did Cc1ccc(C(=O)OCC(=O)NNC(=O)c2cccs2)c(O)c1 do in these assays?
RE007 growth inh: inactive; Tb PYK inh: inactive

How did COc1ccc2nc(SCC(=O)NC3CCCCC3)[nH]c2c1 do in these assays?
LmPK inh: inactive; RE007 growth inh: inactive; Tb PYK inh: inactive; CHX counter: inactive; FBPA Giardia inh: inactive; Shiga inhibitor: inactive

Results for Cc1cc(NC(=O)COC(=O)c2ccccc2[N+](=O)[O-])no1 ?
LmPK inh: inactive; RE007 growth inh: inactive; Tb PYK inh: inactive; CHX counter: 27.7; FBPA Giardia inh: inactive; Shiga inhibitor: inactive

How did Cc1ccc(NC(=O)C(=O)NCC(c2ccc3c(c2)OCO3)N2CCN(C)CC2)cc1C (configuration not stated) do in these assays?
Tb PYK inh: inactive

What do the screens show for `O=[N+]([O-])c1ccc(NN=Cc2ccc(O)cc2O)nc1`?
RE007 growth inh: inactive; Tb PYK inh: inactive

What do the screens show for `CCOc1ccccc1C(=O)NCC(=O)OCC(=O)c1ccc2c(c1)OCCO2`?
LmPK inh: inactive; RE007 growth inh: inactive; Tb PYK inh: inactive; CHX counter: inactive; FBPA Giardia inh: inactive; Shiga inhibitor: inactive

How did Cc1cc(C(=O)COc2cc(F)ccc2[N+](=O)[O-])c(C)n1CC1CCCO1 (configuration not stated) do in these assays?
RE007 growth inh: inactive; Tb PYK inh: inactive
